Measurements: the supplement of paper PMC11732987, “Enantioselective OTUD7B fragment discovery through chemoproteomics screening and high-throughput optimisation” (Communications Chemistry, 2025)

Legend:
Assay in all cases: log2 ratio of Biotin-Ahx-Ub-VS probe labelling (fragment/DMSO); higher = less target engagement (more negative = stronger competition), active = hit call of the paper (q ≤ 0.05, log2 ratio ≤ -1)
Details in all cases: compound concentration: 200 uM; treatment time: 3 h
USP9X = USP9X (UniProt Q93008)
Outline: (§1)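 HEK293T lysate (495 µg per sample, in Tris/CHAPS/IGEPAL buffer with protease inhibitors) was exposed in triplicate for 3 h to fragment at 200 µM or to vehicle, then to Biotin-Ahx-Ub-VS at 0.5 µM final for 1 h. Labelled DUBs were enriched on NeutrAvidin, digested with LysC and trypsin, and analysed by diaPASEF LC-MS/MS. Spectronaut label-free quantities were normalised to the global median, and values are average log2 ratios of fragment over vehicle from an unpaired t-test. Only proteins with ≥2 unique peptides were used.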

UniProt O00487 = target: UniProt O00487
Outline: as §1

UniProt O00507 = target: UniProt O00507
Outline: as §1

UniProt P51784 = target: UniProt P51784
Outline: as §1

UniProt Q5T2D3 = target: T1, UniProt Q5T2D3
T1 sequence (whole entry): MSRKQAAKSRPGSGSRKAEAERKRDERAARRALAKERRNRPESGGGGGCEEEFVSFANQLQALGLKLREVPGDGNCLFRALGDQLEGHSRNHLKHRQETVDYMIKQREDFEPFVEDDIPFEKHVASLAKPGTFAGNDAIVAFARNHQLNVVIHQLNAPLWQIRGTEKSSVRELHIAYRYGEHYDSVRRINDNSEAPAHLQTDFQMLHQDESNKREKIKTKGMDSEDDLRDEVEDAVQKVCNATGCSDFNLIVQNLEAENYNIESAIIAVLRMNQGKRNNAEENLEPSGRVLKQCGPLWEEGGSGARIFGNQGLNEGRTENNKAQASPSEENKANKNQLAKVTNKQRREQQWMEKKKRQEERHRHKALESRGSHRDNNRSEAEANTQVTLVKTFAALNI
Outline: as §1

UniProt Q8TE49 = target: T2, UniProt Q8TE49
T2 sequence (whole entry): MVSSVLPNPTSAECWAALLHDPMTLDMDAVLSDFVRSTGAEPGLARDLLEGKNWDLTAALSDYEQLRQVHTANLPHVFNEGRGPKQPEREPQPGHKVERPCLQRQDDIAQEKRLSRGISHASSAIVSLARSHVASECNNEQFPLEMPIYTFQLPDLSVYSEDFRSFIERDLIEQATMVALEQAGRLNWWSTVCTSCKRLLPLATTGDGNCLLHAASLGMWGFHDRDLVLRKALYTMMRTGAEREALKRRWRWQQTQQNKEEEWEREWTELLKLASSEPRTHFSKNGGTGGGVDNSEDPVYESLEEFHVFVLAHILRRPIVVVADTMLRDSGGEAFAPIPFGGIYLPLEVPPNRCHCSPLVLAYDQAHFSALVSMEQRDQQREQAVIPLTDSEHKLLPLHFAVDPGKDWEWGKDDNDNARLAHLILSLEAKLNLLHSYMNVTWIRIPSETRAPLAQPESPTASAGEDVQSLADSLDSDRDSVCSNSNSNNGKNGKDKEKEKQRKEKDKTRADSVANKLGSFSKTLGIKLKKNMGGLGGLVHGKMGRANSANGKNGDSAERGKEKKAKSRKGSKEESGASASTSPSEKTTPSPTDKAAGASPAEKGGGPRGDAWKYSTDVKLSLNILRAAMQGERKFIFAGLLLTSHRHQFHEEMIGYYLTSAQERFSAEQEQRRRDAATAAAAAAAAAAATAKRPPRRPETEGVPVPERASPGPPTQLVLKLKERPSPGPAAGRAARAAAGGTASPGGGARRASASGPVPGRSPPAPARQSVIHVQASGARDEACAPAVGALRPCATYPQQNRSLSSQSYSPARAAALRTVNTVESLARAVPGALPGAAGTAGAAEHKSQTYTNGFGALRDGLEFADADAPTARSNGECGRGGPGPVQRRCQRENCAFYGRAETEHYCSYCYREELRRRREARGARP
Outline: as §1

UniProt Q9P2H5 = target: T3, UniProt Q9P2H5
T3 sequence (whole entry): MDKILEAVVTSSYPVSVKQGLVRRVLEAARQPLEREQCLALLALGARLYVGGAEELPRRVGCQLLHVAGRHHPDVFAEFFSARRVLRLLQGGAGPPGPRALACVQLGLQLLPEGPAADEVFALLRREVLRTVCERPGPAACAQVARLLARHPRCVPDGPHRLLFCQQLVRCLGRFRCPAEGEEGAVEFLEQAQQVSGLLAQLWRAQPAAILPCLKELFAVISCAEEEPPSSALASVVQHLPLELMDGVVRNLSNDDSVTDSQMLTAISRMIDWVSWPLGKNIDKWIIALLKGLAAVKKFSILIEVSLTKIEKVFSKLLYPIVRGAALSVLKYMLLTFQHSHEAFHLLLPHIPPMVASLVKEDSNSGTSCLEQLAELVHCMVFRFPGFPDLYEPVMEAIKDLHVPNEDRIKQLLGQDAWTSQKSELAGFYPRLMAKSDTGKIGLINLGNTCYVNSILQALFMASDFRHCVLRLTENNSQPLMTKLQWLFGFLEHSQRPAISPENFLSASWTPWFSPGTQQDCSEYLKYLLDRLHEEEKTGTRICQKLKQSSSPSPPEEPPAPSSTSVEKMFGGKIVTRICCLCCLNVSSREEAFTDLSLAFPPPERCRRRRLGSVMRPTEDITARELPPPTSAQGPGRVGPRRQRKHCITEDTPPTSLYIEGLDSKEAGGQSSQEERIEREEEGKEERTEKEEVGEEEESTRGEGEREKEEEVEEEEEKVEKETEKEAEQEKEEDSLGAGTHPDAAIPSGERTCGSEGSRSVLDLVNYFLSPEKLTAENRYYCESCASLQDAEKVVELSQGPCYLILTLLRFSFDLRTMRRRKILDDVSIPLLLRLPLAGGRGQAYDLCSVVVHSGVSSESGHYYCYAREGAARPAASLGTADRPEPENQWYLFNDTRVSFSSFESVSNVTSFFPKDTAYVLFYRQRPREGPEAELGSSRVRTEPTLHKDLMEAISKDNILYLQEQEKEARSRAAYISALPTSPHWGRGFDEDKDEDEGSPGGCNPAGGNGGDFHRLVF
Outline: as §1

UniProt Q9UGI0 = target: T4, UniProt Q9UGI0
T4 sequence (whole entry): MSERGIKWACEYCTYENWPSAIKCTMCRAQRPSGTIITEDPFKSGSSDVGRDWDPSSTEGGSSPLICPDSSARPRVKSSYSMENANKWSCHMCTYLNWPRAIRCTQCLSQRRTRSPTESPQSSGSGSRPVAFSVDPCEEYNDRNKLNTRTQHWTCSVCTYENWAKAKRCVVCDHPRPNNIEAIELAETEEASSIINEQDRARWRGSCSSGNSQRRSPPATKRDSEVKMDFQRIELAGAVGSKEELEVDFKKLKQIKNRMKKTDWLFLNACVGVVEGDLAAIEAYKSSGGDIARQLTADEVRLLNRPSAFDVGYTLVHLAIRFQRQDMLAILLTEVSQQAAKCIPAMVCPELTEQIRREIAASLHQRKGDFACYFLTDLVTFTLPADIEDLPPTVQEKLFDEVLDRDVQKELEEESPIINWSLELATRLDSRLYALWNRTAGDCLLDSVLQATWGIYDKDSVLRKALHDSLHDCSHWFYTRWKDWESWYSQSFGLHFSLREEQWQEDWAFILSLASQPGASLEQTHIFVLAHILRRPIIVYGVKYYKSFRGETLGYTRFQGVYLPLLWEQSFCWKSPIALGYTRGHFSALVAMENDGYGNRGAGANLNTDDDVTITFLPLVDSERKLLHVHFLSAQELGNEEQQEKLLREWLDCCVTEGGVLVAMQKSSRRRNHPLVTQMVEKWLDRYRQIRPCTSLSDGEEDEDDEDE
Outline: as §1

YOD1 = target: T5, YOD1 (UniProt Q5VVQ6)
T5 sequence (whole entry): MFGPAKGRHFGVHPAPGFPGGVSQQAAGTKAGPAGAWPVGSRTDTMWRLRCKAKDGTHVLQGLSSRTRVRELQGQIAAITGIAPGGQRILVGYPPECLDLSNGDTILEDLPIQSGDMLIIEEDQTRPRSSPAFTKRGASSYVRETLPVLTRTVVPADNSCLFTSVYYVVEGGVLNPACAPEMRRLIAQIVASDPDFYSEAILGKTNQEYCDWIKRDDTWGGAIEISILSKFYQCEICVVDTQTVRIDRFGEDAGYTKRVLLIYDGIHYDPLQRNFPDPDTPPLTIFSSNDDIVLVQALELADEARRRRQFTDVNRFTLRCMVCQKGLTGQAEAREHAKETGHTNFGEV
Outline: as §1

Measured: log2 ratio of Biotin-Ahx-Ub-VS probe labelling

Sequence of UniProt O00487 (O00487 whole entry): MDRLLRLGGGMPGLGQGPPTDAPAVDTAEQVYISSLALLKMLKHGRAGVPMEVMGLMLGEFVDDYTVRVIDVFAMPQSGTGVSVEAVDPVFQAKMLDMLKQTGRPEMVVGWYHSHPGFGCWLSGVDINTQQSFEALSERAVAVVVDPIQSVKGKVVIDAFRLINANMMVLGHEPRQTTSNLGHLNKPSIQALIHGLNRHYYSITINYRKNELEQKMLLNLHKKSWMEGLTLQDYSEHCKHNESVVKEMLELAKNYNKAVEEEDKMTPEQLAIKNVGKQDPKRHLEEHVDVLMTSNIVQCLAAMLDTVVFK
Sequence of UniProt P51784 (P51784 whole entry): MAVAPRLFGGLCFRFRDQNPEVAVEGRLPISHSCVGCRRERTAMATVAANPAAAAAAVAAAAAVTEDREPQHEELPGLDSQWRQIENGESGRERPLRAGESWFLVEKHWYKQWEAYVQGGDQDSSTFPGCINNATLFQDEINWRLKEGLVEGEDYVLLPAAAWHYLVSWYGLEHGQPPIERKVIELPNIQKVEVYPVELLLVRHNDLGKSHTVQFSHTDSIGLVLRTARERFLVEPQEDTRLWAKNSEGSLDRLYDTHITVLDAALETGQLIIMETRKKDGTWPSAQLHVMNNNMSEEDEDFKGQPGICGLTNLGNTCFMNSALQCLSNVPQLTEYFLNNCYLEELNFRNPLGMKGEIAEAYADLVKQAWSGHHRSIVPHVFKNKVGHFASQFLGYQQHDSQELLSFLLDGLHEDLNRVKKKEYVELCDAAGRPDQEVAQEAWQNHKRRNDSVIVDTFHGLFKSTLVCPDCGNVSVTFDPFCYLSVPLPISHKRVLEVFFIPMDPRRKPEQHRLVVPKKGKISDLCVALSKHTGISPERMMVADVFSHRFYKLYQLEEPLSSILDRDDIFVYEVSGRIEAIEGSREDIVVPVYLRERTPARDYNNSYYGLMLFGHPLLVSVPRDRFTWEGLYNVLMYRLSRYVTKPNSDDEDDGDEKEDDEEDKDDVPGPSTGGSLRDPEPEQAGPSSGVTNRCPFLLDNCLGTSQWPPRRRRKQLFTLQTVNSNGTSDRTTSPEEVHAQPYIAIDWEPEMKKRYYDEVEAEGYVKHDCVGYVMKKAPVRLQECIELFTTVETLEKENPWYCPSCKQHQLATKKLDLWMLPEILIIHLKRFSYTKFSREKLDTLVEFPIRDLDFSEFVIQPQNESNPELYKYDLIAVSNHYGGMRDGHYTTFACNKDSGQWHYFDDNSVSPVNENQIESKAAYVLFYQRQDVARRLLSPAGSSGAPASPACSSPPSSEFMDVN
Sequence of USP9X (Q93008 whole entry, the tested form may be a part): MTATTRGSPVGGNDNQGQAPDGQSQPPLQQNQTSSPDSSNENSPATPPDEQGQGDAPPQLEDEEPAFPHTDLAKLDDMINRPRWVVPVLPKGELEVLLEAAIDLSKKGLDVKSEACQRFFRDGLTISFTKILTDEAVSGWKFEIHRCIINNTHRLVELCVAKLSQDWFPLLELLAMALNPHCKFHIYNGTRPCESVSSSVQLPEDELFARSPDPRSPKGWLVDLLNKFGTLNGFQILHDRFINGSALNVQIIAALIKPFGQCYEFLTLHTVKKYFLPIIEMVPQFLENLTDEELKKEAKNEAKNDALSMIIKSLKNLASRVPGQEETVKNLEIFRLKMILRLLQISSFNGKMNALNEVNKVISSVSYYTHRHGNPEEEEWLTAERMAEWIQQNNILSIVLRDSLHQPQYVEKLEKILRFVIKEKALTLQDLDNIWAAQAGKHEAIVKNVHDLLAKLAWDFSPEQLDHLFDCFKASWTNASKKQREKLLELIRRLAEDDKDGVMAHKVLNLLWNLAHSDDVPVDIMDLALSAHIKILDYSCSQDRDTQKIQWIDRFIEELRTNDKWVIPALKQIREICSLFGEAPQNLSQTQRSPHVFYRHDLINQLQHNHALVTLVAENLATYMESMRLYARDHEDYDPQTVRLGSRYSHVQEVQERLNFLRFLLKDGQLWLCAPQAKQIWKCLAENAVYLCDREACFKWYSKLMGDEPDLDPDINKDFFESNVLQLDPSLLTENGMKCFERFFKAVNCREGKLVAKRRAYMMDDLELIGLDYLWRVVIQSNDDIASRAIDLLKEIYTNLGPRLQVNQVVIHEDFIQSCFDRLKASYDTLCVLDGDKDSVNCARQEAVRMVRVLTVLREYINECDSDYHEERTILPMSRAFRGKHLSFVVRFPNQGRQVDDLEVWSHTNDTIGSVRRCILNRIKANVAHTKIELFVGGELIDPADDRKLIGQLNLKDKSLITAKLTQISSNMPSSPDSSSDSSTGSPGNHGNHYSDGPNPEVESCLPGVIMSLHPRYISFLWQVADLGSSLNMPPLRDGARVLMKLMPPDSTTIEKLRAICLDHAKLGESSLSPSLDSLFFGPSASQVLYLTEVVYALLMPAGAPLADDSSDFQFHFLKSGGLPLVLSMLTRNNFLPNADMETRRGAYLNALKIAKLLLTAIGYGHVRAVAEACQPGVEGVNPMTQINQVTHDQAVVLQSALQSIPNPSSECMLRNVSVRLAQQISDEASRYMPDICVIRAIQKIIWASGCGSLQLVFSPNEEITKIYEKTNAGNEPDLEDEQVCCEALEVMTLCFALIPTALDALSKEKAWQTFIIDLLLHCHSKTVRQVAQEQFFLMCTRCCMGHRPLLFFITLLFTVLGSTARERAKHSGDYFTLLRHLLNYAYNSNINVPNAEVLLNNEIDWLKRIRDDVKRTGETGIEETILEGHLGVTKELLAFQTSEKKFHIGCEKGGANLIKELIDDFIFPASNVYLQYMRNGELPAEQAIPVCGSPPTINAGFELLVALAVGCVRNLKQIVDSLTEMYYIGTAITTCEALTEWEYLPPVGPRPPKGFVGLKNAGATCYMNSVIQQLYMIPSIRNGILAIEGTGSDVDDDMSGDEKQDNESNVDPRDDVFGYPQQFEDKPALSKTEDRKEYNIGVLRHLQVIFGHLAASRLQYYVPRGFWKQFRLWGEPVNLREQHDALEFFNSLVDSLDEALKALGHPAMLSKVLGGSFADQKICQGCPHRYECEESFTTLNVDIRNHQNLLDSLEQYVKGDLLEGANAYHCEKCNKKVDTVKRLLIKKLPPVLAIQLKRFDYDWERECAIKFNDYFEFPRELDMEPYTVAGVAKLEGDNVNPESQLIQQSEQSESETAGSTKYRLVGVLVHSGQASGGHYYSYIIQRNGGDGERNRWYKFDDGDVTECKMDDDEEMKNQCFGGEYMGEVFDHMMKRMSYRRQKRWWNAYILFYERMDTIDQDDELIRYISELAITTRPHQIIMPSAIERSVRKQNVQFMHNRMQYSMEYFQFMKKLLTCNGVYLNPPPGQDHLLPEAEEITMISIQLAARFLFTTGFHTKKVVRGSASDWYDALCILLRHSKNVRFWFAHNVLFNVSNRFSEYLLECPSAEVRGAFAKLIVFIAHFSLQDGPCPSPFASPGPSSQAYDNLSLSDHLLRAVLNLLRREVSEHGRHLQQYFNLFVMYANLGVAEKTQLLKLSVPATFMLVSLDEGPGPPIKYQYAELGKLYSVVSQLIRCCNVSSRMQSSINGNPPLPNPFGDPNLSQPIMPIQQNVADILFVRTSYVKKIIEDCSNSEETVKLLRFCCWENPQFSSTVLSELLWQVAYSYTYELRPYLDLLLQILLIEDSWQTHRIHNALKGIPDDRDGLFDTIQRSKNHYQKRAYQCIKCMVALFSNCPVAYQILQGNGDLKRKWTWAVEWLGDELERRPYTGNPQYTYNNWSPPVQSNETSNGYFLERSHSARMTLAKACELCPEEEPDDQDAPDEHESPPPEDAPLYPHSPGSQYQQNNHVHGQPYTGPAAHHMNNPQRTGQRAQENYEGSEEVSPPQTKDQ

Cl.Cn1nccc1C(NC(=O)CCl)c1ccccc1 (centres undefined)
inactive: USP9X -0.0773 | UniProt O00487 -0.0868 | UniProt O00507 0.249 | UniProt P51784 -0.121 | UniProt Q5T2D3 -0.172 | UniProt Q8TE49 -0.655 | UniProt Q9P2H5 -0.154 | UniProt Q9UGI0 -0.583 | YOD1 0.125
